The text below walks through data of PubChem BioAssay (NCI).

The panel holds about 83,000 compounds, 20% with a hit somewhere; the sample as a whole holds those more often.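 In brief: 96-well plates, 48 h treatment, single concentration, percent growth endpoint.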 Values without a mark were called inactive. Calls of active or inactive are those of the source. The calls were made as follows: active = growth percent below 10; inactive = the rest.

Common to all, as to test: NCI-60 one-dose screen, 48 h (100 = growth as untreated, 0 = no growth, -100 = all killed)
What all share (settings): 10 µM unless noted

For test [1], the system named is SK-MEL-2 melanoma.
In test [2] the test system is EKVX NSCLC.
Test [3] concerns SN12C renal.
For test [4], the system named is UO-31 renal.
The subject of test [5] is TK-10 renal.
Test [6] concerns ACHN renal.
Test [7] relates to CAKI-1 renal.
For test [8], the system named is A498 renal.
Test [9] concerns CCRF-CEM leukemia.
Test [10] deals with MOLT-4 leukemia.
Test [11] has as its system RPMI-8226 leukemia.
In test [12] the test system is OVCAR-8 ovarian.
The test system of test [13] is OVCAR-5 ovarian.
Test [14] concerns OVCAR-4 ovarian.
The test system of test [15] is SK-OV-3 ovarian.
Test [16] relates to IGROV1 ovarian.
For test [17], the system named is OVCAR-3 ovarian.
For test [18], the system named is HS 578T breast.
In test [19] the test system is NCI/ADR-RES ovarian.

For `CCOC(=O)Nc1ccc(C(=O)/C=C/c2ccccc2)cc1`, the growth is 105% in test [1]; 105% in test [2]; 87% in test [3]; 51.9% in test [4]; 103% in test [5]; 102% in [6]. Besides, the growth was 105% in [7]; 92.1% in test [8]; 91.6% in [9]; 78.8% in test [10]; 18.9% in test [11]; 92.3% in test [12]. Besides, the growth in [13] was 102%; in [14] it was 103%; in test [15], 110%; in [16], -22.8% (active); in [17], 86.8%; in test [18] it was 93.6%. In addition, in test [19], the growth was 89%.

With `COc1nc2ccccc2cc1-c1nc2c(cnn2-c2ccc(Br)cc2)c(=O)[nH]1`, the growth in test [1] was 24.3%; in [2] it was 42.4%; in [3], 33.2%; in [4], 27.1%; in [5], 40.6%; in test [6] it was 35.4%. The growth in [7] is 29.4%; in test [8], 8.46% (active); in test [9], 13.7%; in test [10], 47.7%; in test [11] it was 20.7%; in test [12], 27.7%. The growth in test [13] is 44.1%; in test [14], 57.3%; in test [16], 41.8%; in test [17] it was -34.2% (active); in test [18], 23%; in [19], 4.99% (active).

Consider `OC(COc1ccccc1)CN1CCN(c2ccc(Cl)cc2)CC1` (configuration not stated), for which the growth is 104% in [1]; 109% in [2]; 97.2% in [3]; 78.8% in test [4]; 105% in [5]; 107% in test [6]. In addition, the growth in test [7] was 94.7%; in test [8], 104%; in test [9], -5.19% (active); in test [10], 93.1%; in [11], 95.1%; in [12] it was 93.9%. The growth in [13] was 111%; in test [14] it was 97.6%; in test [16] it was 124%; in test [17], 100%; in test [18], 100%; in test [19], 101%.

On to `Cc1cc(Cl)ccc1NS(=O)(=O)c1ccc(-c2cnc(C3CC3)o2)cc1`, for which the growth was 80.4% in [1]; 32.4% in test [2]; 46.7% in test [3]; 45.8% in test [4]; 66.9% in test [5]; 27.5% in [6]. In addition, the growth in test [7] was 43.4%; in test [8], -5.2% (active); in test [9] it was 22%; in test [10], 2.78% (active); in test [11] it was 19.3%; in test [12] it was 27.4%. Also, the growth in test [13] is 27.8%; in test [14] it was 40%; in test [15], 50.8%; in [16], 23.3%; in test [17], -16.9% (active); in test [18], 22.1%. In test [19], the growth is 6.12% (active).

Take `COc1cc(C(=O)/C=C/c2ccc(OCCCCCC[P+](c3ccccc3)(c3ccccc3)c3ccccc3)cc2)cc(OC)c1OC`: the growth in test [1] is -67.3% (active); in [2], -9.14% (active); in test [3], -63.8% (active); in [4], 1.6% (active); in [5] it was -72% (active); in test [6], -44.5% (active). Besides, the growth in test [7] is 13.2%; in [8], -42% (active); in [9], 20.3%; in test [10], 14%; in test [11], 0.339% (active); in [12] it was -45.5% (active). Moreover, the growth in [13] was -13% (active); in test [14], 10.1%; in test [16], -60.2% (active); in test [17] it was -48% (active); in test [18] it was -6.89% (active); in test [19] it was 74.4%.

Take `COc1cc(CCCO)c(OC)c(OC)c1OC`: the growth in [1] was 118%; in test [2], 105%; in [3], 99.6%; in test [4], 90.4%; in [5], 109%; in test [6] it was 106%. In addition, the growth was 92.3% in test [7]; 83.6% in test [8]; 108% in [9]; 110% in test [10]; 112% in [11]; 107% in test [12]. For the same compound, the growth in test [13] was 103%; in test [14], 102%; in test [16] it was 109%; in test [17] it was 111%; in test [18], 102%; in test [19], 104%.

Take `COc1cc(C)c(Cc2cnc(N)nc2N)cc1OC`: the growth in [1] was 87%; in [2] it was 100%; in [3], 105%; in test [4] it was 88.4%; in test [5] it was 116%; in test [6], 96.6%. Moreover, the growth in test [7] was 97.8%; in [8] it was 107%; in test [9] it was 108%; in test [10], 62.6%; in test [11] it was 82.1%; in test [12] it was 105%. Besides, the growth was 99.6% in test [13]; 99.5% in test [14]; 105% in [15]; 95.1% in test [16]; 114% in test [17]; 103% in test [18]. The growth in [19] is 104%.

Turning to `Cc1ccc(-c2nc(SCC(=O)Nc3nc(-c4ccc(Cl)cc4)cs3)[nH]c(=O)c2C#N)cc1`, the growth in [1] was 82.9%; in test [2], 101%; in test [3], 110%; in test [4], 88.4%; in test [5], 103%; in test [6], 101%. Also, the growth in [7] was 96.1%; in test [8], 85.2%; in test [9] it was 103%; in test [10] it was 90.4%; in test [11], 103%; in test [12], 92.3%. The growth in test [13] is 94.3%; in [14], 111%; in test [16], 105%; in test [17] it was 115%; in test [18], 90.5%; in test [19], 109%.
